From PubChem BioAssay AID493194 (Broad Institute, 2011)
Results with a measured potency or affinity are listed apart. Inconclusive results are not listed. Unmarked numbers belong to inactive results.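 The calls were made as follows: active = a valid curve of falling signal whose half-effect concentration is at most ten times the top tested dose; inconclusive = flat curve at 30 to 70% inhibition, or poor fit; inactive = signal rise, flat within 30%, or potency beyond limit.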

Biological target: Scavenger receptor class B member 1 (Mus musculus) (UniProt Q61009)
Assay: inhibitors of SR-BI mediated HDL lipid uptake, dose response, ldlA[mSR-BI] cells, fluorescence, cherry pick (AID 493194);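 also: CHO cells lacking LDL receptor and overexpressing mouse SR-BI; cellular uptake of fluorescently labeled HDL measured as cell fluorescence; 0% = median of neutral control wells and -100% = median of positive control wells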
Details: CHO ldlA[mSR-BI] DiI-HDL uptake fluorescence, 3 h; series mostly up to 35 µM; activity change, negative = inhibition: at the top concentration

Scavenger receptor class B member 1 (Mus musculus), sequence (Q61009 whole entry, looked up): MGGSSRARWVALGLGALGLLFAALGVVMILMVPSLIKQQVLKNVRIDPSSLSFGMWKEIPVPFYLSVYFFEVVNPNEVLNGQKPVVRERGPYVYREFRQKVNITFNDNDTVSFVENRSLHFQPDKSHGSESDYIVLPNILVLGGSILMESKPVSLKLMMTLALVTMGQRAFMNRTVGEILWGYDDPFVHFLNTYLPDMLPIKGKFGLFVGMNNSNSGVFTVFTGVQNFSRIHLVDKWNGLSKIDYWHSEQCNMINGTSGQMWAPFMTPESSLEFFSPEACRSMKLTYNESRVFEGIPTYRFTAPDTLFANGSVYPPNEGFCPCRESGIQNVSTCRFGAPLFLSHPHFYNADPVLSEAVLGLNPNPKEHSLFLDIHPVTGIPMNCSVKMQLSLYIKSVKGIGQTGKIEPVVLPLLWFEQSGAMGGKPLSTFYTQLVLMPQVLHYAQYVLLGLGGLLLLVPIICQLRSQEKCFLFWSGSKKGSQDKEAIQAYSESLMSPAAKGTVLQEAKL

Q: With `Cc1cc(N(C)C(=O)c2ccc3c(c2)S(=O)(=O)c2cc(Cl)ccc2C3=O)c(C(F)(F)F)o1` as the compound, how does the “activity change, negative = inhibition” value read?
A: -22.7%

Q: `Cc1cccc(NC(=O)c2cc(-c3cc(C)cc(C)c3O)n[nH]2)c1` was tested. Which “activity change, negative = inhibition” value did it give?
A: -31.4%

Q: `CCOC(=O)C1CCCN(C(=O)c2cc(COc3ccc(C)nc3)on2)C1` (stereo unspecified) was tested. Which “activity change, negative = inhibition” value did it give?
A: 56.5%

Q: With `COc1ccc(NC(=O)N2CCN(c3nc(-c4cccc(OC)c4)cs3)CC2)cc1` as the compound, how does the “activity change, negative = inhibition” value read?
A: 2.87%

Q: How did the “activity change, negative = inhibition” value turn out when `COc1ccc(NC(=O)CN2CCN(CC(=O)Nc3ccc(OC)c(OC)c3)CC2)cc1` was run?
A: -35.5%

Q: How did the “activity change, negative = inhibition” value turn out when `N#CCCN(C(=O)COC(=O)CCc1c[nH]c2ccccc12)c1ccc(F)cc1` was run?
A: -3%

Q: `COc1cccc(-c2csc(N3CCN(CC(=O)NNC(=O)c4ccc(Br)cc4)CC3)n2)c1` was tested. Which “activity change, negative = inhibition” value did it give?
A: -9.53%

Q: `CN(Cc1cc(Cl)cc(Cl)c1O)Cc1c(O)ccc2ccccc12` was tested. Which “activity change, negative = inhibition” value did it give?
A: 135%

Q: Which “activity change, negative = inhibition” value does the source give for `COc1cc(OC)cc(C(=O)N[C@H](C(=O)Nc2nc(-c3ccc(F)c(F)c3)cs2)C(C)C)c1` here?
A: 3.52%

Q: With `COc1ccc(C2c3sc(=O)[nH]c3SC3C4CCC(C4)C23)cc1OC` (stereo unspecified) as the compound, how does the “activity change, negative = inhibition” value read?
A: -8.15%

Q: How did the “activity change, negative = inhibition” value turn out when `CC(=O)Nc1ccc(S(=O)(=O)Nc2cc(C)c(-n3nc4ccccc4n3)cc2O)cc1` was run?
A: 28.9%

Q: With `CC(=O)c1c(C)[nH]c(C(=O)OCc2nc3ccsc3c(=O)[nH]2)c1C` as the compound, how does the “activity change, negative = inhibition” value read?
A: 5.08%

Q: With `Cc1cc(C(=O)COC(=O)c2ccc(Cl)c(S(N)(=O)=O)c2)c(C)n1C1CC1` as the compound, how does the “activity change, negative = inhibition” value read?
A: -28.6%

Q: `COc1ccc2c(c1)CC(C1(O)C(=O)N(C)c3ccccc31)C2=O` (stereo unspecified) was tested. Which “activity change, negative = inhibition” value did it give?
A: 75.3%

Q: Which “activity change, negative = inhibition” value does the source give for `Cn1nc(-c2ccc(Cl)cc2)c2cc(C(=O)NCCCN3CCOCC3)sc21` here?
A: 6.44%

Q: How did the “activity change, negative = inhibition” value turn out when `CCN(C(=O)COC(=O)c1c(C)c(-c2ccccc2)nc2ccccc12)C1CCS(=O)(=O)C1` (stereo unspecified) was run?
A: -16.4%
